These results are taken from PubChem BioAssay (NCATS).

Each structure is given as a SMILES string. Records with an inconclusive call do not appear. Entries that show only a call come without a potency. The source made the active and inactive calls. The call rests on the fitted dose curve; in most records, active means well fitted cell-killing curve with a large enough effect; inconclusive means small, poorly fitted or top-dose-only effect; inactive means flat fitted curve, though single readings scatter.
Potency means the concentration at half of the fitted maximal effect.

The assay is described as follows: Quantitative highthroughput screen to assess conditional lethalithy of P12 Ichikawa cells grown in Human Plasma-Like Medium with dialyzed fetal bovine serum (HPLM+ds) (AID 1963879). Further: nearly all actives have a fitted effect of over 35% in size. Particulars: ATP luminescence, 48 h; Potency: viability; series mostly up to 45.8 µM. From the text:
Assay Provider: Jason Cantor Ph.D.
Department of Biochemistry
University of Wisconsin-Madison, Madison, WI, USA
Chemical screening studies have identified drug sensitivities across hundreds of cancer cell lines but most putative therapeutics fail to translate. Discovery and development of drug candidates in models that more accurately reflect nutrient levels in human blood is a major challenge. Here we performed high-throughput screens in conventional versus Human Plasma-Like Medium (HPLM) to identify compounds that were "missed" when screening using the artificial culture condition. Sets of conditional anticancer compounds spanned phases of clinical development and included non-oncology drugs were assessed. […] We also traced conditional phenotypes for several chemotherapeutics to availability of HPLM-specific metabolites and confirmed others for compounds whose reported targets are encoded by nonessential genes. Our findings establish generalizable strategies for exploiting conditional lethality in HPLM to reveal therapeutic candidates and mechanisms of action in cancer cells.
Described herein are the results of each viability screens against three cell lines: NOMO1 (an acute myeloid leukemia cell line); P12-Ichikawa (a T-cell acute lymphoblastic leukemia); and SEM (a B-cell ALL). Each assay was screened using 3 different cell culture media: homemade human plasma-Like medium with 10% dialyzed fetal bovine serum (HPLM+ds); RPMI1640 with 10% untreated FBS and 5mM glucose (RPMI+s); and RPMI1640 with 10% dialyzed fetal bovine serum and 5 mM glucose (RPMI+ds).
PROTOCOL TABLE (as described by Inglese J, Shamu CE and Guy RK. 2007)
SEQUENCE No. (e.g., 1, 2, 3, etc.); […] (e.g., Cells, Incubation, Reagent, etc.); VALUE and DESCRIPTION.
1; Cells; 5 uL; white, solid bottom 1536-well Greiner assay plate.
2; Compounds; 23 nL; Kalypsis pin tool (Wako USA) equipped with a 1536-well pin head to transfer to the assay plates.
3; Incubation; 48 hours; 37C incubation.
4; Reagent; 3 uL; CellTiter Glo (Promega).
5; Incubation; 5 min, room temperature
6; Detection; Luminescence, Viewlux PerkinElmer.
NOTES (numbers refer to Sequence numbers above)
1. Briefly, 5 ul of cell reagent was dispensed using a Multidrop Combi Dispenser. The NOMO1 and SEM cells were plated at 500 cells/well and the P12-Ichikawa line at 1000 cells/well.
2. After seeding the cells, 23 nL of MIPE 4.1 library compounds (in DMSO) were added to each plate using a Kalypsys 1536 Pintool dispenser. Bortezomib at final concentration of […] and DMSO were added to each plate as positive and negative controls respectively. For each screen, MIPE 4.1 compounds were added over an eleven-point concentration range […] in 3-fold dilutions.
3. Each plate was covered with a stainless steel gasketed lid to prevent evaporation and incubated for 48 hour at 37C, 95% relative humidity, and 5% CO2.
4-5. Three microliter CellTilter-GloTM luminescent substrate mix (Promega) reagent was added to the assay plate and incubated at room temperature for 5 min.
6. The luminescence signal was measured using a ViewLux (PerkinElmer) multiplate reader with a 2 second exposure time per plate. Data for each compound were normalized as percent viability such that measurements for DMSO and the empty well controls in each plate were defined as 100% and 0%, respectively.
Take `COc1cccc2c1C(=O)c1c(O)c3c(c(O)c1C2=O)C[C@@](O)(C(C)=O)C[C@H]3O[C@H]1C[C@H](N)[C@H](O)[C@H](C)O1`: the Potency was 0.264 µM (active).
Consider `Cc1nc(-c2ccc(OCC(C)C)c(C#N)c2)sc1C(=O)O`, for which the Potency entry was “inactive”.
Consider `O=C1NC(=O)C(=Cc2ccc3nccc(-c4ccncc4)c3c2)S1`, for which the Potency was 7.43 µM (active).
In the case of `CCN(CC)CC#CCOC(=O)C(O)(c1ccccc1)C1CCCCC1` (stereo not given), the Potency result is “inactive”.
In the case of `CC[C@@H]1C=C(C)C[C@H](C)C[C@H](OC)[C@H]2O[C@@](O)(C(=O)C(=O)N3CCCC[C@@H]3C(=O)O[C@H](C(C)=C[C@@H]3CC[C@H](Cl)[C@H](OC)C3)[C@H](C)[C@@H](O)CC1=O)[C@H](C)C[C@H]2OC` it was “inactive”; in that of `O=C(O)Cc1cccc(OCCCN(Cc2cccc(C(F)(F)F)c2Cl)CC(c2ccccc2)c2ccccc2)c1`, “inactive”.
Turning to `O=[N+]([O-])c1cn2c(n1)OC[C@@H](OCc1ccc(OC(F)(F)F)cc1)C2`, the Potency result was “inactive”.
For `C=CCc1cccc(C=NNC(=O)CN2CCN(Cc3ccccc3)CC2)c1O`, the Potency was 16.6 µM (active).
In the case of `CNC(=O)c1ccccc1Nc1nc(Nc2ccc(N3CCOCC3)cc2OC)ncc1Cl` it was 8.33 µM (active); in that of `COC(=O)Nc1nc2ccc(C(=O)c3ccccc3)cc2[nH]1`, 1.05 µM (active); in that of `C[C@H](NCc1ccc(OCc2cccc(F)c2)cc1)C(N)=O`, 23.5 µM (active).
With `N[C@@H](Cc1cc(I)c(Oc2cc(I)c(O)c(I)c2)c(I)c1)C(=O)O`, the Potency entry was “inactive”.
Consider `O=C(Nc1cccc(Nc2ncc(Br)c(NCCc3cnc[nH]3)n2)c1)N1CCCC1`, for which the Potency was 0.662 µM (active).
Consider `O=P(O)(O)C(O)(Cc1cccnc1)P(=O)(O)O`, for which the Potency result was “inactive”.
In the case of `CCOc1ccc(Nc2nc(-c3c(C)nc4ccccn34)cs2)cc1` it was 0.0469 µM (active); in that of `OC(Cn1cncn1)(Cn1cncn1)c1ccc(F)cc1F`, “inactive”; in that of `O=C1Nc2ccc(Cl)cc2C(C#CC2CC2)(C(F)(F)F)O1` (stereo not given), “inactive”.
Take `CCOC(=O)N1c2ccc(C(F)(F)F)cc2[C@@H](N(Cc2cc(C(F)(F)F)cc(C(F)(F)F)c2)C(=O)OC)C[C@H]1CC`: the Potency result was “inactive”.
With `COCCCOc1cc(C[C@@H](C[C@H](N)[C@@H](O)C[C@H](C(=O)NCC(C)(C)C(N)=O)C(C)C)C(C)C)ccc1OC`, the Potency result was “inactive”.
For `O=C(CCCN1CCC(O)(c2ccc(Cl)cc2)CC1)c1ccc(F)cc1`, the Potency result is “inactive”.
As to `CC(C)OC(=O)C1=CN(C(=O)c2ccc(F)c(F)c2)CC(C)(C)c2c1[nH]c1ccccc21`, the Potency entry was “inactive”.
As to `COc1ccc(-c2cc3nccn3c(Nc3ncccc3C(N)=O)n2)cc1OC`, the Potency result is “inactive”.
As for `COc1cc(Nc2nc3ccccc3nc2NS(=O)(=O)c2ccc(NC(=O)c3ccc(C)c(OC)c3)cc2)cc(OC)c1`, the Potency is 5.9 µM (active).
On to `CCCCCCCCOc1ccccc1C(=O)Nc1ccc(C(=O)OCC[N+](C)(CC)CC)cc1`, for which the Potency entry was “inactive”.
In the case of `CCCCOCCOc1nc(-c2ccc(C(=O)O)c(F)c2)sc1C`, the Potency entry was “inactive”.
Turning to `O=C(O)C(O)Cc1ccc(O)c(O)c1` (stereo not given), the Potency entry is “inactive”.
Take `O=C(C[C@@H]1CC=CCCC(=O)O[C@H](c2ccccc2)CNC1=O)NCc1ccc(Cl)cc1`: the Potency result is “inactive”.
As to `NS(=O)(=O)c1cc2c(cc1Cl)NC(C(Cl)Cl)NS2(=O)=O` (stereo not given), the Potency entry is “inactive”.
On to `C#Cc1cccc(Nc2ncnc3cc(OC)c(OCCCCCCC(=O)NO)cc23)c1`, for which the Potency was 0.235 µM (active).
In the case of `CC(C)(C)c1cc(NC(=O)Nc2ccc(-c3cn4c(n3)sc3cc(OCCN5CCOCC5)ccc34)cc2)no1` it was “inactive”.
Regarding `COc1cc2nc(N3CCCN(C)CC3)nc(NC3CCN(Cc4ccccc4)CC3)c2cc1OC`, the Potency was 11.8 µM (active).
In the case of `CC(C)c1ccc(Cn2ccc3c4c(N)nc(NC5CC5)nc4ccc32)cc1` it was 3.72 µM (active).
In the case of `C=C1C(=O)O[C@H]2[C@@H]1CCC(C)=CCC[C@@]1(C)O[C@@H]21` it was 2.35 µM (active); in that of `Cc1oc(=O)oc1CN1CCN(c2cc3c(cc2F)c(=O)c(C(=O)O)c2n3C(C)S2)CC1` (stereo not given), “inactive”.
`Cc1cnc(C(=O)O)c[n+]1[O-]`: the Potency entry was “inactive”.
In the case of `NC(=O)NN=Cc1ccc([N+](=O)[O-])o1` it was “inactive”; in that of `O=C1NC(=O)C(=Cc2ccc(-c3ccc(F)cc3)o2)S1`, “inactive”; in that of `c1cc(CN2CCCNCCNCCCNCC2)ccc1CN1CCCNCCNCCCNCC1`, “inactive”.
In the case of `Cc1coc2c1C(=O)C(=O)c1c-2ccc2c(C)cccc12` it was “inactive”; in that of `COc1cc(O)c2c(c1)C1OC1C[C@H](O)[C@H](O)C(=O)C=CC[C@H](C)OC2=O` (stereo not given in full), 18.7 µM (active).
